# Vif inh: HIV Vif inhibition; HEK293T cells, Vif self-association by quenched fluorescence, imaging, 24 h; inhibition, % at 7.49 µM; actives 0.35% (n = 340,000); AID 602346; in the data active means inhibition above about 50%, passing the limit was not always enough; inconclusive means no clear call, values can overlap the other calls; inactive means below about 31%
# esBAF inh: blocks esBAF chromatin remodeling in mouse ES cells; Bmi1-luciferase knock-in reporter, 24 h; 100% = twice the neutral-well signal; reporter increase, % at 12.5 µM; actives 2% (n = 350,000); AID 602393; in the data active means activation above about 40%; inconclusive means no clear call, values can overlap the other calls;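 further: a rise in the Bmi1 reporter signal indicates esBAF inhibition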
# SKN-1 block: inhibitors of C. elegans SKN-1. actives 0.49% (n = 360,000). inhibition, % at 21.8 µM. C. elegans VP596 Pgst-4::GFP/RFP ratio, acrylamide-induced, 24 h;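 active means interference check ratio from 0.5 to 1.5 plus GFP to RFP signal ratio inhibition reaching or exceeding a fixed threshold, cut at about 30% in these data, passing the limit was not always enough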
# SMARCA2 act: activators of SMARCA2 function; MG213 cells, MMTV-luciferase reporter, dexamethasone, overnight; actives 1% (n = 370,000); activation, % at 9.1 µM; in the data active means activation above about 7.8%
# NadD block: inhibitors of Staphylococcus aureus NadD. purified NadD enzyme, colorimetric absorbance read-out. inhibition, % at 20 µM. AID 602399. actives 0.78% (n = 360,000); in the data active means inhibition above about 26%
# GRIN3A LBD mod: NR3A (human) ligand-binding domain modulation. NR3A LBD differential scanning fluorimetry, Tm shift; 0% = protein alone, 100% = glycine-bound protein. Tm shift relative to glycine control, % at 25 µM. actives 2.5% (n = 340,000). AID 1259313;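 active means melting temperature shift of at least 10% of the positive control shift, at one fixed dose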
# SMARCA2 conf: SMARCA2 activation, confirmation screen | actives 30% (n = 3,500) | MG213 cells, MMTV-luciferase with dexamethasone, luminescence, overnight; MG213 cells expressing E1A, Rb sequestered; DMSO wells 0%, reference activator 100% | shares compounds with SMARCA2 act | AID 652260 | activation, % at 9.1 µM;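 active means activation above its plate's cutoff, the mean activation of tested wells plus 3 SD, cut at about 7.9% in these data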
# VP16 Luc act: activates GAL4-VP16 luciferase, flagging SMARCA2 activator hits | shares compounds with SMARCA2 act | HEK293 GAL4-VP16 pG5luc reporter, luciferase luminescence; scaled: DMSO wells 0%, SAHA wells 100% | activation, % at 9.1 µM | actives 41% (n = 3,500) | AID 686939;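 active means activation above the solvent-only control well mean plus 3 SD, averaged across control plates, cut at about 5.2% in these data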
# Hits are given with their value; i = inactive; ? = inconclusive; nt = not tested or not shown. Most compounds without a hit are left out; they make up all but 5.2% or so of the library.
SMILES,Vif inh,esBAF inh,SKN-1 block,SMARCA2 act,NadD block,GRIN3A LBD mod,SMARCA2 conf,VP16 Luc act
COc1ccc2nc(SCc3ccccc3C)nc(C)c2c1,i,nt,i,i,i,i,nt,nt
O=C(NC(=S)Nc1ccccc1Br)C1CC1,nt,nt,i,i,i,i,nt,nt
Cc1ccc(NC(=O)c2ccc(C)c(S(=O)(=O)N3CCOCC3)c2)nc1,i,i,i,i,i,i,nt,nt
CCCn1c(CC)nc([N+](=O)[O-])c1S(=O)(=O)c1ccccc1,i,i,i,10.4,i,i,i,i
C[C@@H]1CCCCO[C@@H](CN(C)C(=O)CCC(F)(F)F)[C@@H](C)CN([C@H](C)CO)C(=O)c2cc(NC(=O)Nc3ccc4c(c3)OCO4)ccc2O1,nt,i,nt,nt,nt,nt,nt,nt
Cc1ccc(NC(=O)Nc2ccc(Cl)cn2)cc1,nt,nt,i,i,i,i,nt,nt
COc1ccc(NC(=O)CSc2nccn2Cc2ccco2)cc1,i,i,i,i,i,i,nt,nt
COC(=O)c1ccc(COc2ccc(C)cc2[N+](=O)[O-])o1,i,nt,i,i,i,i,nt,nt
O=C(COC(=O)c1ccc(Cl)c([N+](=O)[O-])c1)NC1CCCC1,i,i,i,i,i,i,nt,nt
COc1ccc(-n2nc(C(=O)NCC(=O)N3CCN(c4ccccn4)CC3)c3ccccc3c2=O)cc1,i,nt,i,10.8,i,i,i,i
CC=Cc1ccc2n(c1=O)C[C@@H]1[C@@H](CO)[C@H](C(=O)NCCC)N(CCC(F)(F)F)[C@H]21 (mixture of isomers),nt,i,nt,nt,nt,nt,nt,nt
Nn1c(SCC(=O)Nc2ccc3c(c2)OCO3)nnc1-c1ccncc1,i,nt,i,i,i,i,nt,nt
N#CCCSc1nc(N2CCOCC2)c2c(c1C#N)CCCC2,i,i,i,i,i,i,nt,nt
O=C(CSC1=NCCS1)N1CCc2ccccc21,i,nt,i,8.1,i,i,12.2,8.4
COc1ccc(NC(=O)c2ccc(C)cc2)c(OC)c1,nt,nt,i,14,i,i,i,6.8
Cc1ccc(CN=C2Nc3ccccc3CS2)cc1,i,i,i,i,i,i,nt,nt
CCOC(=O)c1c(C)oc2c1cc(O)c1ccccc12,i,nt,i,8.1,i,i,9.8,13
CC(=O)c1c(C)[nH]c(-c2ccccc2)nc1=S,i,nt,i,10.6,i,i,i,i
COc1ccc(OC)c(/C=C/c2ccc3cccc(O)c3n2)c1,i,nt,i,9.1,i,nt,i,13.3
O=C(CCNC(=O)c1ccccc1)NCc1ccccc1F,i,i,i,9.4,i,i,i,i
C[C@H](CO)N1C[C@H](C)[C@H](CN(C)C(=O)c2ccc(F)cc2)OCc2ccccc2-c2c(n(C)c3ccccc23)C1=O,nt,i,nt,nt,nt,nt,nt,nt
Cc1c(C(=O)N(Cc2ccccc2)C2CCS(=O)(=O)C2)oc2ccccc12 (centres undefined),i,i,i,i,i,i,nt,nt
CO[C@@H]1CN(C)C(=O)c2cc(NC(C)=O)ccc2OC[C@H](C)N(CC2CC2)C[C@H]1C,nt,i,nt,nt,nt,nt,nt,nt
Oc1cccc2ccc(/C=C/c3cccs3)nc12,i,i,i,12.9,i,i,i,22.5
COc1cccc(C(=O)COC(=O)c2cccs2)c1,i,i,i,9.1,i,i,12,i
CN(C)CCNc1ccc(CO)c2sc3ccc(O)cc3c(=O)c12,i,nt,i,14,i,i,i,11
CCC(C(=O)NNC(=O)c1cnccn1)c1ccccc1 (centres undefined),i,nt,i,8.1,i,i,i,i
CCC(=O)N[C@H]1C=C[C@H](CC(=O)NCc2ccc(OC)cc2)O[C@H]1CO,nt,i,nt,nt,nt,nt,nt,nt
